LGR2 antag: inhibitors of bursicon-induced LGR2 CRE-luciferase signal, primary screen, cell-based, HEK293, CRE-luciferase reporter, bursicon stimulation | Drosophila bursicon receptor LGR2 (rickets) | bursicon-stimulated, 4 h | inhibition, % at 9.99 µM | 380,000 compounds, 0.35% hits | AID 720647, 2013;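 active means drop in luminescence signal, shown as inhibition above about 50% in the replicate tests, limit read from the data, passing the limit was not always enough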;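 further: agonist challenge used bursicon conditioned medium at about half maximal strength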
HSP90 inh: HSP90 inhibitors, primary screen, cell lysate, luminescence; Heat shock protein HSP 90 (rabbit reticulocyte lysate; luciferase refolding); Rabbit reticulocyte lysate, luciferase refolding luminescence, 3 h; inhibition, % at 5.6 µM; 290,000 compounds, 0.91% hits; AID 1789, 2009;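 active means inhibition above the screen-wide mean plus 3 SD, computed separately per campaign, cut at about 16% in these data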;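 further: inhibitors lower the luminescence because luciferase stays unfolded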
TWEAK-Fn14 inh: inhibitors of TWEAK-Fn14 signaling, primary screen, luciferase reporter cells, uHTS. TWEAK-stimulated Fn14 reporter cells, luciferase luminescence, 8 h. inhibition, % at 10 µM. 360,000 compounds, 2% hits; in the data active means inhibition above about 50%
TROY signal inh: inhibitors of TROY-driven NF-kB signaling, primary screen, Q293 LMP1-TROYcd cells, NF-kB luciferase, uHTS; Q293 LMP1-TROYcd NF-kB luciferase reporter, 4 h; inhibition, % at 10 µM; 360,000 compounds, 0.98% hits;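 active means compounds whose plate-normalised and pattern-corrected inhibition of the luciferase reporter signal at the single screening dose is 50% or more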
Of the large screens only hits and unclear results are named; the others gave an inactive call. This is a sample that favours compounds with a hit; in the whole collection about 2.2% have one here.

COc1cc(/C=C2/CCCC(C(=O)C(F)(F)F)=C2O)ccc1O	none
O=c1c2ccccc2oc2ccc(C#CC3(O)CCCCC3)cc12	LGR2 antag 75, TWEAK-Fn14 inh 98, TROY signal inh 89 (no result: HSP90 inh)
O=C1CS/C(=N\c2ccccn2)N1C1CCCCC1	TWEAK-Fn14 inh 53 (no result: LGR2 antag)
C=C1/C(=C\C=C2/CCC[C@]3(C)[C@@H]([C@H](C)CCCC(C)(C)O)CC[C@@H]23)C[C@@H](O)C[C@@H]1O	HSP90 inh 26 (no result: LGR2 antag, TWEAK-Fn14 inh, TROY signal inh)
O=C(O)c1cccc(COc2ccc(CO)cc2Cl)c1	LGR2 antag 100, TWEAK-Fn14 inh 71 (no result: HSP90 inh)
Cc1ccc(/C=C2\SC(=S)N(CCCC(=O)Nc3ccc(O)cc3)C2=O)cc1	none
Cc1ccc(C(=O)CSc2nnc3c4ccccc4nc(C(C)(C)C)n23)cc1	TROY signal inh 52
Cc1ccccc1CNC(=O)/C=C\C(=O)O	TROY signal inh 75
CCOC(=O)CC1CCCCN1C(=O)c1cc(COc2cccc3cnccc23)on1 (stereo not drawn)	TWEAK-Fn14 inh 62
CCCN1CCC(=NNc2ccc(C(=O)O)cc2)CC1	TWEAK-Fn14 inh 52
Nc1c(-c2ccc3c(c2)OCCO3)oc2ccccc2c1=O	TWEAK-Fn14 inh 55
CC(=O)N1CCCCN2[C@@H](CO)[C@H](c3ccc(-c4cccc(C)c4)cc3)[C@@H]2C1	none (no result: HSP90 inh, TWEAK-Fn14 inh, TROY signal inh)
C/C(=N\NC(=O)C1(C)CC1(Br)Br)c1cccc(NC(=O)c2ccc(C)o2)c1 (stereo not drawn)	TWEAK-Fn14 inh 56
CCn1c(CNC(=O)c2ccccc2F)cc2cc(C)ccc21	none
COc1ccc(OC)c(NC(=O)c2cnc3n(c2=O)CCS3)c1	none
C[C@@H]1CCCCO[C@H](CN(C)S(C)(=O)=O)[C@H](C)CN([C@@H](C)CO)C(=O)c2cc(NS(=O)(=O)c3ccc(F)cc3)ccc2O1	none (no result: HSP90 inh, TWEAK-Fn14 inh, TROY signal inh)
COc1ccc(NC(=O)N(C)C[C@H]2Oc3c(cccc3N(C)C)C(=O)N([C@H](C)CO)C[C@H]2C)cc1	none (no result: HSP90 inh, TWEAK-Fn14 inh, TROY signal inh)
O=C(c1ccccn1)N1C[C@H]2[C@@H](c3ccccc31)[C@@H](CO)N2C(=O)Nc1ccccc1F	none (no result: HSP90 inh, TWEAK-Fn14 inh, TROY signal inh)
COC(=O)c1cc(=O)n(Cc2cccs2)c(=Nc2ccc(F)cc2)s1	LGR2 antag 56, TWEAK-Fn14 inh 56
CCC(=O)N[C@@H]1CC[C@@H](CC(=O)NCC2CC2)O[C@@H]1CO	none (no result: HSP90 inh, TWEAK-Fn14 inh, TROY signal inh)
CCCC(=O)Nc1ccc2c(c1)C(=O)N(C)C[C@H](OC)[C@@H](C)CN(Cc1cccc(F)c1)[C@H](C)CO2	none (no result: HSP90 inh, TWEAK-Fn14 inh, TROY signal inh)
COc1cccc(/C=N/NC(=O)c2ccc(-c3ccccc3)cc2)c1O	none (no result: LGR2 antag)
NC1(C#Cc2ccc3c(=O)c4ccccc4sc3c2)CCCCC1	TWEAK-Fn14 inh 81 (no result: LGR2 antag, HSP90 inh)
COCCOC(=O)c1[nH]c2c(c1C)C(=O)CC(c1cc(OC)c(OC)c(OC)c1)C2 (stereo not drawn)	none
O=[N+]([O-])c1c(Nc2ccccc2O)ccc2nonc12	none
Cn1cc(C(=O)c2ccc(Cl)cc2)cc1-c1nc2ccccc2n1C	TWEAK-Fn14 inh 52, TROY signal inh 57 (no result: LGR2 antag)
COc1ccccc1C(=O)NCCn1cc(SCC(=O)Nc2cc(C)on2)c2ccccc21	none
COc1ccccc1/C=N/NC(=O)CSc1cc(C)nc2ccccc12	none
O=C(Nc1ccccc1C(=O)O)c1cc(S(=O)(=O)N2CCCCCC2)ccc1Cl	none
C[C@@H]1CN([C@@H](C)CO)S(=O)(=O)c2ccc(C3=CCCCC3)cc2O[C@@H]1CN(C)Cc1cccnc1	none (no result: HSP90 inh, TWEAK-Fn14 inh, TROY signal inh)
CCOc1cc(/C=C2\CN(CC)C/C(=C\c3ccc(O)c(OCC)c3)C2=O)ccc1O	LGR2 antag 69, TWEAK-Fn14 inh 100
Cc1cc(C)nc(NC(=O)c2ccc(C)c([N+](=O)[O-])c2)n1	none
CCCCN1/C(=C/c2ccc3ccccc3[n+]2CC)Sc2ccccc21	TWEAK-Fn14 inh 66 (no result: LGR2 antag)
Cc1cc(C(=O)Nc2ccccc2C(=O)N2CCCCC2)ccc1[N+](=O)[O-]	none (no result: LGR2 antag)
O=C(CN1CCOCC1)N[C@H]1CC[C@@H](CCNS(=O)(=O)c2ccccc2F)O[C@@H]1CO	none (no result: HSP90 inh, TWEAK-Fn14 inh, TROY signal inh)
CC(C)(C)n1[nH]c2c3c(ccc2c1=O)C(=O)c1ccccc1C3=O	HSP90 inh 17, TWEAK-Fn14 inh 64 (no result: LGR2 antag)
O=[N+]([O-])c1ccc(N2CCN(Cc3ccccc3)CC2)c2c1no[n+]2[O-]	LGR2 antag 102 (no result: HSP90 inh)
CCc1ccc(-n2c(SCC(=O)Nc3cc(C)[nH]n3)nc3[nH]ncc3c2=O)cc1	TWEAK-Fn14 inh 98 (no result: LGR2 antag, TROY signal inh)
C#CCN(C[C@@H]1[C@@H](OC(=O)NC2CCCC2)[C@@H](OC(=O)NC2CCCC2)Cn2c(=O)ccc(=O)n21)S(=O)(=O)c1ccc(C)cc1	LGR2 antag 66, TWEAK-Fn14 inh 72 (no result: HSP90 inh)
C[C@]12c3[nH]c4ccc(Cl)cc4c3CCN1C(=O)[C@@H](CC(=O)NCC13CC4CC(CC(C4)C1)C3)C[C@@H]2C(=O)N1CCCCC1	TWEAK-Fn14 inh 61 (no result: HSP90 inh)
c1ccc(CNc2nc3ccccc3n3cnnc23)nc1	none
O=C(COC(=O)c1ccccc1-n1cnnn1)c1ccc(F)cc1	TWEAK-Fn14 inh 53, TROY signal inh 64 (no result: HSP90 inh)
Cc1cccc(S(=O)(=O)N2C[C@H](O)COC[C@H]3O[C@@H](CC(=O)NCCCN4CCOCC4)CC[C@@H]32)c1	none (no result: HSP90 inh, TWEAK-Fn14 inh, TROY signal inh)
CN(C(=O)/C=C/c1cnc2ccccc2c1)C1CCCCC1	TWEAK-Fn14 inh 52
CCNC(=O)C[C@@H]1CC[C@H]2[C@@H](COc3ccc(NC(=O)Nc4ccccc4C)cc3C(=O)N2C)O1	none (no result: HSP90 inh, TWEAK-Fn14 inh, TROY signal inh)
COC(=O)c1ccc2c(c1)C(C)(C)C(/C=C/c1ccc(O)cc1)=[N+]2C	LGR2 antag inconclusive, TWEAK-Fn14 inh 94
Cc1nc(-c2ccc(C(=O)Nc3cccc(Br)c3)cc2)cs1	TWEAK-Fn14 inh 66
O=C(C[C@H]1C=C[C@@H](NC(=O)c2ccc3c(c2)OCO3)[C@@H](CO)O1)NCc1ccc(Cl)cc1	none (no result: HSP90 inh, TWEAK-Fn14 inh, TROY signal inh)
COc1ccc(C(=O)Nc2ccccc2C(=O)Nc2ccc(C(=O)O)cc2)cc1	TWEAK-Fn14 inh 81.4
CN1C(=O)N(C)c2ccc(Br)c3cccc1c23	TROY signal inh 65
O=C(c1ccc2c(c1)OCO2)N1CC2(C1)[C@H](c1ccccc1)[C@H](CO)N2C(=O)C1CCCC1	none (no result: HSP90 inh, TWEAK-Fn14 inh, TROY signal inh)
COc1ccc(CC(=O)N/N=C/c2cc(Br)cs2)cc1OC	TWEAK-Fn14 inh 67
COc1cc(/C=C2/CCc3ccccc3C2=O)cc(OC)c1OC	none
CC(=O)c1ccc(NCCC(=O)c2ccccc2)cc1	TWEAK-Fn14 inh 69
S=C(NCCN(C1CCCCC1)C1CCCC1)Nc1cccc(Cl)c1	none

Screening data: PubChem BioAssay, several laboratories
